KB-3-1 tox = qHTS assay for MDR1-selective chemotherapeutics: Primary screen using the parental adenocarcinoma cell KB-3-1. KB-3-1 viability, CellTiter-Glo ATP luminescence, 72 h. Potency, µM (doses to about 46.1 µM), hits mostly cytotoxic. 1.4% of 400,000 active; further: on the % scale 0 is the no-effect control and ±100 the full control effect; nearly all actives have a fitted effect of over 60% in size
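Cytotoxicity in the drug-sensitive parental line KB-3-1 was scored as loss of CellTiter-Glo luminescence following 72 h incubation with compound. Values come from curve fitting of normalized concentration-response data.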
MCF10A rereplic = A quantitative high throughput screen for small molecules that induce DNA re-replication in MCF 10a normal breast cells. MCF 10A DNA re-replication, Hoechst nuclear intensity, 48 h. Potency, µM (series often up to 46.1 µM), for inactives: top-dose activity, positive = re-replication, hits mostly activators. 2.9% of 350,000 active. AID 624296, 2012; further: % of control where 0% means no effect; nearly all actives have a fitted effect of over 50% in size
SW480 rereplic = A quantitative high throughput screen for small molecules that induce DNA re-replication in SW480 colon adenocarcinoma cells. SW480 DNA re-replication, Hoechst DNA content imaging, 48 h. Potency, µM (doses to about 46.1 µM), for inactives: at the highest dose re-replication activation, actives largely listed as activators. 1.8% of 340,000 active; further: % of control where 0% means no effect; nearly all actives have a fitted effect of over 55% in size
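First, 250 cells per well were seeded. Next, compound or vehicle (23 nL) was pinned in, plates sat 48 hr at 37 C. Finally Hoechst was added for 40 min before fluorescence scanning.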
HT1080-NT tox = qHTS for induction of synthetic lethality in tumor cells producing 2HG: qHTS for the HT-1080-NT fibrosarcoma cell line. HT-1080-NT fibrosarcoma viability, CellTiter-Glo ATP luminescence, 48 h. Potency, µM (titrated, usually from 46.1 µM), for the others: top-dose activity, negative = less viability, usual class: cytotoxic. 1.6% of 360,000 active;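 further: NT is the 2HG producing partner of a matched IDH1 knockdown line; 0% = DMSO-treated cells and -100% = media-only wells without cells; nearly all actives have a fitted effect of over 55% in size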
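750 cells/well, RPMI + 5% FBS; 2 h settle, compound pin-transfer, 48 h at 37 degrees C. CellTiter-Glo 10 min RT, luminescence. Normalized to DMSO and media-only wells.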
HT1080 IDH1KD tx = qHTS for induction of synthetic lethality in tumor cells producing 2HG: qHTS for the HT-1080-IDH1KD cell line; AID 686971, 2013; HT-1080 IDH1 knockdown viability, ATP luminescence, 48 h; Potency, µM (doses to about 46.1 µM), for the others: at the top dose activity, negative = toxicity, hits mostly cytotoxic; 2% of 360,000 active;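 further: 0% = DMSO wells and -100% = cell-free medium wells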
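IDH1KD HT-1080 cells, 750/well, RPMI + 5% FBS; compound pinned after 2 h settling; 48 h, 37 °C; CellTiter-Glo luminescence; % activity normalised to DMSO and no-cell wells; curves fitted, classed by r2 and efficacy.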
KB-V1 cytotox = qHTS assay for MDR1-selective chemotherapeutics: Primary screen using the drug-selected MDR subline cells KB-V1. KB-V1 MDR cells viability, CellTiter-Glo, 72 h. Potency, µM (top dose mostly 46.1 µM), most hits filed as cytotoxic. 3.4% of 400,000 active; further: on the % scale 0 is the no-effect control and ±100 the full control effect; nearly all actives have a fitted effect of over 60% in size
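Compound-treated KB-V1 multidrug-resistant cells, 72 h, 37 degrees C; viability by CellTiter-Glo. Fitted qHTS curves give the values.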
* hit, by the source's call; i = inactive; u = inconclusive; x = no result given; ! = not confirmed by another sample; [ ] = remark or other dose. Sampled rows, rich in hits. Any-hit rate of the full collection: about 7.9%. The call rests on the fitted dose curve; in most records, active means well fitted curve in the direction sought with a large enough effect; inconclusive means small, poorly fitted or top-dose-only effect, or another doubt; inactive means no such curve, though single readings can be large; an effect the other way counts as inactive or inconclusive. Potency means the concentration at half of the fitted maximal effect.

SMILES	KB-3-1 tox	MCF10A rereplic	SW480 rereplic	HT1080-NT tox	HT1080 IDH1KD tx	KB-V1 cytotox
Cc1ccccc1Cn1c(C)c(C(=O)N(C)Cc2ccc(F)cc2)sc1=O	u	x	x	9%	5%	16µM*
CC(C)(C)C(=O)Nc1ccc(S(=O)(=O)NC2=NCCCCC2)cc1	i	4%	-5%	-5%[9.24 µM]	3%	u
Cc1ccc(C(=O)N/N=C\c2ccc(OC(=O)c3cccc(F)c3)cc2)cn1	i	-21%	-9%	3%	9%	i
CC1=CC2=NC(=O)/C(=C/c3cccn3Cc3ccccc3)C(=N)N2O1	i	0%	-62%	u	u	u
CCOc1ccc(-c2csc(/C(C#N)=C/c3ccc(Br)cc3)n2)cc1	i	x	x	x	x	i
c1coc(CNc2nc(NCc3ccco3)c3ccccc3n2)c1	i	x	x	x	x	i
O=C(N/N=C/c1ccc(N2CCOCC2)o1)c1ccccc1[N+](=O)[O-]	i	u	20%	21%	19%	i
CC(=O)c1sc(-c2ccc(Cl)cc2)nc1C	i	0%	-7%	-3%	0%	u
COc1cc(C(=S)N2CCOCC2)cc(OC)c1OC(=O)c1ccc(C)cc1	i	u	u	-2%	0%	i
COc1ccc(-c2nc3cnccn3c2NCc2ccccc2)cc1SC1CCCCC1	i	12µM*	u	-11%	-21%	i
FC(F)(F)c1ccc(/C=N/NC(=S)NC2CCCCC2)cc1	i	18µM*	10%	-19%	-26%	i
COc1ccccc1N1CCN(C(=O)c2nc(SC)ncc2Cl)CC1	4.1µM*	x	x	x	x	4.1µM*
Cc1cccc(-c2noc(-c3cccnc3NCc3ccc(Cl)cc3)n2)c1	i	x	x	x	x	i
CCc1c(C)sc2nc(C(C)C)nc(SCC(=O)N3CCc4ccccc4C3)c12	i	0%	1%	1%	9%	i
CCN(CC)C(=O)Oc1cc(=O)n2c3c(cccc13)CCC2	i	1%	-5%	-4%	-3%	16µM*
Cc1cnc(/C=C/c2ccc(N(C)C)cc2)cn1	i	x	x	x	x	i
COc1cc(/C=N\NC(=O)c2sc(N)nc2C)cc(OC)c1OC	i	21µM*	-5%	29%	23%	i
Cc1ccc(OCc2nnc(SCc3cc(=O)[nH]c4ccccc34)n2-c2ccccc2)cc1	i	1%	5%	16µM*	u	i
COCCCn1c(C(=O)N2CCOCC2)cc2c(=O)n3cccc(C)c3nc21	i	15%	-3%	5%	5%	u
CC(=O)c1ccc(N2CCN(c3ccc(NC(=O)c4cccs4)cc3C(=O)O)CC2)cc1	i	x	x	x	x	u
COc1cc(NC(=O)c2nccn2C)cc(C(=O)Nc2cccc(C(F)(F)F)c2)c1	i	6%	u	u	u	4.1µM*!
O=S(=O)(c1ccc(NC(=S)N2CCCCC2CO)cc1)N1CCOCC1 (centres undefined)	i	x	x	3%	2%	u
COc1ccc([C@H]2CN(c3ccc(OC)cc3)C(=O)[C@@H]2CC(=O)Nc2ccc(Br)cc2)cc1	u	x	x	-5%	-26%	16µM*
CC(=O)Nc1ccc2cc3ccc(NC(C)=O)cc3nc2c1	23µM*	-8%	-4%	u	u	i
O=C(CN(C(=O)c1ccccc1Cl)C1CCCCC1)Nc1ccc(Cl)c([N+](=O)[O-])c1	i	12%	u	-27%	u	i
SMILES	KB-3-1 tox	MCF10A rereplic	SW480 rereplic	HT1080-NT tox	HT1080 IDH1KD tx	KB-V1 cytotox
Oc1ccc(Cl)cc1C1C=C(c2ccc3c(c2)OCO3)NC(c2ccc(C(F)(F)F)cc2)N1 (centres undefined)	u	x	x	x	x	i
CCOc1ccc(-n2c(SC)nc3c(c2=O)SCC3)cc1	i	0%	-12%	0%	-4%	i
Cc1ccc(NC(=O)CCC(=O)NN=Cc2ccc(C)o2)c(C)c1	i	x	x	7%	0%	i
CCOC(=O)Cn1c(S(=O)(=O)Cc2cccc(F)c2)nc(-c2ccccc2)c1-c1ccccc1	i	u	u	-3%	7.1µM*	21µM*
O=C(COC(=O)c1cc(-c2ccccc2)nc2ccccc12)c1ccc(Br)cc1	i	x	x	x	x	i
CCc1ccc(OCCNC(=O)c2ccccc2SCc2ccccc2)cc1	u	16µM*	8%	-24%	u	u
O=C(NCc1cc(Cl)cc(Cl)c1)c1ccc2sc([C@@H]3O[C@H](CO)[C@H](O)[C@H](O)[C@H]3O)nc2c1	i	x	x	-5%	1%	i
CC(=O)Nc1cccc(-c2ccnc3c2CC(C)(C(=O)Nc2cccc(Oc4ccccc4)c2)O3)c1 (centres undefined)	u	x	x	u	u	21µM*
Cc1ccc2c(NCc3ccco3)nc(NC(C)C)nc2c1	i	x	x	26µM*	18µM*	u
CCN(CC)C(=O)C1=C(C)N(Cc2ccc(OC)cc2)C(=O)C(CC(=O)NCCCN(C)C)C1 (centres undefined)	i	x	x	11%	8%	i
N#Cc1c(NC(=O)CSc2nnc(-c3ccncc3)n2CC2CCCO2)sc2c1CCCC2 (centres undefined)	i	-1%	0%	-2%	0%	i
N=C1/C(=C/c2cccn2CCOc2ccccc2)C(=O)N=C2SC=C(c3ccccc3)N12	u	1.3µM*	18µM*	-28%	u	3.7µM*
Cc1cc(C)c(S(=O)(=O)Nc2ccccc2-c2ccccc2)c(C)c1	u	u	10%	-2%	-20%	18µM*
CCOCCCNC(=O)c1cc2c(=O)n(CC)c3ccccc3c2s1	u	23µM*	u	u	-29%	i
CN(C)S(=O)(=O)Oc1ccsc1C(=O)Nc1cccc(Cl)c1	u	10%	-12%	-6%	0%	21µM*

High-throughput results from PubChem BioAssay.
